PubChem BioAssay (NCI)
This is part of a sample that, as a whole, favours compounds with a hit. Of some 83,000 tested, about 20% had one in any assay.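 48-hour exposure, single concentration, 96-well plates; percent growth endpoint where 0 means no net growth. Active: below 10.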 The source made the active and inactive calls.

Key:
Experiment in all cases: NCI-60 one-dose screen, 48 h (100 = growth as untreated, 0 = no growth, -100 = all killed)
Details in all cases: 10 µM unless noted
SR leukemia = tested on: SR leukemia
RPMI-8226 leukemia = tested on: RPMI-8226 leukemia
OVCAR-8 ovarian = tested on: OVCAR-8 ovarian
OVCAR-5 ovarian = tested on: OVCAR-5 ovarian
OVCAR-4 ovarian = tested on: OVCAR-4 ovarian
SK-OV-3 ovarian = tested on: SK-OV-3 ovarian
IGROV1 ovarian = tested on: IGROV1 ovarian
OVCAR-3 ovarian = tested on: OVCAR-3 ovarian
HS 578T breast = tested on: HS 578T breast
NCI/ADR-RES ovarian = tested on: NCI/ADR-RES ovarian
T-47D breast = tested on: T-47D breast
BT-549 breast = tested on: BT-549 breast
MDA-MB-435 melanoma = tested on: MDA-MB-435 melanoma
SW-620 colon = tested on: SW-620 colon
MCF7 breast = tested on: MCF7 breast
HCT-116 colon = tested on: HCT-116 colon
HCC-2998 colon = tested on: HCC-2998 colon
KM12 colon = tested on: KM12 colon

Measured: growth

CC(C)(C)c1ccc(C(=O)Nc2sc3cc(O)ccc3c2C(N)=O)cc1
inactive: SR leukemia 33.7% | OVCAR-8 ovarian 81.2% | OVCAR-5 ovarian 99.3% | OVCAR-4 ovarian 72.1% | SK-OV-3 ovarian 115% | IGROV1 ovarian 57.9% | OVCAR-3 ovarian 90.8% | HS 578T breast 96.1% | NCI/ADR-RES ovarian 71.7% | T-47D breast 61.5% | BT-549 breast 85.4% | MDA-MB-435 melanoma 83.9% | SW-620 colon 53.6% | MCF7 breast 44% | HCT-116 colon 74% | HCC-2998 colon 88.2% | KM12 colon 34.6%
active: RPMI-8226 leukemia 5.05%

CCOC(=O)C1=C(C)NC(=S)NC1c1ccccc1 (stereo not drawn)
inactive: SR leukemia 94.3% | RPMI-8226 leukemia 112% | OVCAR-8 ovarian 103% | OVCAR-5 ovarian 101% | OVCAR-4 ovarian 98.5% | SK-OV-3 ovarian 114% | IGROV1 ovarian 97.4% | OVCAR-3 ovarian 110% | HS 578T breast 98.9% | NCI/ADR-RES ovarian 109% | T-47D breast 96.2% | BT-549 breast 110% | MDA-MB-435 melanoma 102% | SW-620 colon 97.3% | MCF7 breast 99.7% | HCT-116 colon 103% | HCC-2998 colon 110% | KM12 colon 101%

CO[C@H](C(=O)[C@@H](O)[C@@H](C)O)[C@@H]1Cc2cc3cc(O[C@H]4C[C@@H](O[C@H]5C[C@@H](O)[C@H](O)C(C)O5)[C@H](O)C(C)O4)c(C)c(O)c3c(O)c2C(=O)[C@H]1O[C@H]1C[C@@H](O[C@H]2C[C@@H](O[C@H]3C[C@](C)(O)C(=O)C(C)O3)[C@@H](O)C(C)O2)[C@H](O)C(C)O1 (stereo partly drawn)
inactive: OVCAR-5 ovarian 13.1% | IGROV1 ovarian 12.2% | NCI/ADR-RES ovarian 76%
active: SR leukemia 8.44% | RPMI-8226 leukemia -21% | OVCAR-8 ovarian 2.48% | OVCAR-4 ovarian 8.45% | SK-OV-3 ovarian 9.52% | OVCAR-3 ovarian -12.5% | HS 578T breast -13.8% | T-47D breast -8.49% | BT-549 breast -24.5% | MDA-MB-435 melanoma -41.3% | SW-620 colon 8.29% | MCF7 breast 6.66% | HCT-116 colon 4.55% | HCC-2998 colon -9.52% | KM12 colon 1.23%

CC(=O)NC1C(O[C@H]2C[C@H]3[C@@H]4CC=C5C[C@@H](O)CC[C@]5(C)[C@H]4CC[C@]3(C)[C@H]2[C@H](C)C(=O)CCC(C)C)OCC(O)C1O (stereo partly drawn)
inactive: SR leukemia 18.7% | OVCAR-8 ovarian 66.3% | OVCAR-5 ovarian 74.2% | OVCAR-4 ovarian 87.8% | SK-OV-3 ovarian 37.9% | IGROV1 ovarian 72% | OVCAR-3 ovarian 72% | NCI/ADR-RES ovarian 88.8% | T-47D breast 45.4% | BT-549 breast 31.3% | MDA-MB-435 melanoma 35.3% | SW-620 colon 49.4% | MCF7 breast 43.4% | HCT-116 colon 31.8% | HCC-2998 colon 89.5% | KM12 colon 70.1%
active: RPMI-8226 leukemia -9.81% | HS 578T breast 5.84%

CCSc1cnnc2ccccc12
inactive: SR leukemia 94.2% | RPMI-8226 leukemia 111% | OVCAR-8 ovarian 104% | OVCAR-5 ovarian 103% | OVCAR-4 ovarian 103% | SK-OV-3 ovarian 109% | IGROV1 ovarian 128% | OVCAR-3 ovarian 121% | HS 578T breast 117% | NCI/ADR-RES ovarian 104% | T-47D breast 107% | BT-549 breast 116% | MDA-MB-435 melanoma 105% | SW-620 colon 113% | MCF7 breast 108% | HCT-116 colon 106% | HCC-2998 colon 101% | KM12 colon 113%

CC(C)(C)[Si](C)(C)OC1[C@@H](CNC(N)=O)O[C@@H](n2cnc3c(NC(=O)Nc4ccccc4)ncnc32)[C@H]1O[Si](C)(C)C(C)(C)C (stereo partly drawn)
inactive: RPMI-8226 leukemia 47.6% | OVCAR-8 ovarian 59.9% | OVCAR-5 ovarian 82.5% | OVCAR-4 ovarian 50.3% | SK-OV-3 ovarian 93.6% | IGROV1 ovarian 56.1% | OVCAR-3 ovarian 61.1% | HS 578T breast 58.7% | NCI/ADR-RES ovarian 58.5% | T-47D breast 64.6% | BT-549 breast 80.1% | MDA-MB-435 melanoma 53% | SW-620 colon 62% | MCF7 breast 17.9% | HCC-2998 colon 19% | KM12 colon 48.9%
active: SR leukemia 6.81% | HCT-116 colon 0.343%

O=C1c2cccc3cccc(c23)C(=O)N1CCCCCCCCCCN1C(=O)c2cccc3cccc(c23)C1=O
inactive: SR leukemia 96.8% | RPMI-8226 leukemia 108% | OVCAR-8 ovarian 104% | OVCAR-5 ovarian 106% | OVCAR-4 ovarian 95% | SK-OV-3 ovarian 105% | IGROV1 ovarian 110% | OVCAR-3 ovarian 109% | HS 578T breast 99.1% | NCI/ADR-RES ovarian 110% | T-47D breast 97.7% | BT-549 breast 114% | MDA-MB-435 melanoma 104% | SW-620 colon 104% | MCF7 breast 86.9% | HCT-116 colon 117% | HCC-2998 colon 112% | KM12 colon 109%

CC(C)=CC[C@@H]1CC2(CC=C(C)C)C(=O)C(OC3(C(=O)c4ccccc4)C(=O)C4(CC=C(C)C)C[C@@H](CC=C(C)C)C(C)(C)C(CC=C(C)C)(C4=O)C3=O)(C(=O)c3ccccc3)C(=O)C(CC=C(C)C)(C2=O)C1(C)C (stereo partly drawn)
active: SR leukemia 4.95% | RPMI-8226 leukemia -23% | OVCAR-8 ovarian 1.06% | SK-OV-3 ovarian 2.61% | OVCAR-3 ovarian -9.05% | HS 578T breast 1.98% | NCI/ADR-RES ovarian 5.81% | T-47D breast 1.58% | BT-549 breast -2.41% | MDA-MB-435 melanoma 6.28% | SW-620 colon 9.62% | MCF7 breast 2.12% | HCT-116 colon -33.4% | KM12 colon 6.68%
inactive: OVCAR-5 ovarian 14.9% | OVCAR-4 ovarian 20.4% | IGROV1 ovarian 15.5% | HCC-2998 colon 10.7%

Cc1cccc2nc3ccccc3c(Nc3ccc(NS(C)(=O)=O)cc3)c12
inactive: RPMI-8226 leukemia 52.3% | OVCAR-8 ovarian 39.8% | OVCAR-5 ovarian 62.1% | OVCAR-4 ovarian 77.5% | SK-OV-3 ovarian 41% | IGROV1 ovarian 43.1% | OVCAR-3 ovarian 74.3% | HS 578T breast 87.8% | NCI/ADR-RES ovarian 80.8% | T-47D breast 37.1% | BT-549 breast 81.7% | MDA-MB-435 melanoma 78.6% | SW-620 colon 34.2% | MCF7 breast 24.8% | HCT-116 colon 31.8% | HCC-2998 colon 75.5% | KM12 colon 55.5%
active: SR leukemia -3.06%

COc1ccc(/C(C)=N/NC(=O)CSc2nc3ccccc3c(=O)n2CCc2ccc(S(N)(=O)=O)cc2)cc1
inactive: SR leukemia 40.2% | OVCAR-5 ovarian 55% | IGROV1 ovarian 19.1% | OVCAR-3 ovarian 16.6% | HS 578T breast 29.5% | NCI/ADR-RES ovarian 79.4% | T-47D breast 22.3% | BT-549 breast 64.2% | MDA-MB-435 melanoma 16.7% | SW-620 colon 54.6% | MCF7 breast 59.1% | HCC-2998 colon 74.8% | KM12 colon 25.1%
active: RPMI-8226 leukemia 5.61% | OVCAR-8 ovarian -12.9% | OVCAR-4 ovarian -54.1% | SK-OV-3 ovarian -31.8% | HCT-116 colon -47%

COc1ccc(-c2cc(C(=O)Nc3ccc(C)cc3)nc3[nH]c(=O)sc23)cc1
inactive: SR leukemia 76.8% | RPMI-8226 leukemia 47.2% | OVCAR-8 ovarian 77.1% | OVCAR-5 ovarian 100% | OVCAR-4 ovarian 71.7% | SK-OV-3 ovarian 68.4% | IGROV1 ovarian 70.3% | OVCAR-3 ovarian 80.1% | HS 578T breast 74.1% | NCI/ADR-RES ovarian 78.3% | T-47D breast 58.7% | BT-549 breast 75.9% | MDA-MB-435 melanoma 65.5% | SW-620 colon 77.2% | MCF7 breast 71.6% | HCT-116 colon 66.2% | HCC-2998 colon 76.7% | KM12 colon 67.4%

CC1=CC(=O)OC1C/C=C(\C)CCC1[C@@]2(C)CCC[C@@](C)(C(=O)O)C2CC[C@@]1(C)O (stereo partly drawn)
inactive: SR leukemia 33.2% | RPMI-8226 leukemia 24.3% | OVCAR-8 ovarian 42.8% | OVCAR-5 ovarian 111% | OVCAR-4 ovarian 75.5% | SK-OV-3 ovarian 98.1% | IGROV1 ovarian 107% | OVCAR-3 ovarian 56% | HS 578T breast 38.5% | NCI/ADR-RES ovarian 91.8% | T-47D breast 87.3% | BT-549 breast 67.3% | MDA-MB-435 melanoma 16.7% | SW-620 colon 32.4% | MCF7 breast 28.8% | HCT-116 colon 27.9% | HCC-2998 colon 44% | KM12 colon 26.4%

CCOC(=O)C1=C(C(=O)OCC)N(c2cc(OC)c(OC)c(OC)c2)C(N)=C(C#N)C1c1cc(=O)[nH]c2ccccc12 (stereo not drawn)
inactive: SR leukemia 93.5% | RPMI-8226 leukemia 114% | OVCAR-8 ovarian 105% | OVCAR-5 ovarian 101% | OVCAR-4 ovarian 101% | SK-OV-3 ovarian 97% | IGROV1 ovarian 98.2% | OVCAR-3 ovarian 110% | HS 578T breast 97.2% | NCI/ADR-RES ovarian 101% | T-47D breast 95.4% | BT-549 breast 96.5% | MDA-MB-435 melanoma 96.6% | SW-620 colon 99.2% | MCF7 breast 96% | HCT-116 colon 100% | HCC-2998 colon 108% | KM12 colon 102%

COc1ccccc1CNCCCN1C(=O)c2ccc3c4c(ccc(c24)C1=O)C(=O)N(CCCCNCCCN)C3=O
inactive: SR leukemia 11.3% | RPMI-8226 leukemia 10.6% | OVCAR-5 ovarian 69.8% | SK-OV-3 ovarian 56.9% | HS 578T breast 31.5% | NCI/ADR-RES ovarian 72.6% | BT-549 breast 58% | KM12 colon 10.7%
active: OVCAR-8 ovarian -16% | OVCAR-4 ovarian -90.4% | IGROV1 ovarian -25% | OVCAR-3 ovarian -30.4% | T-47D breast -45.4% | MDA-MB-435 melanoma -70% | SW-620 colon -25% | MCF7 breast -41.7% | HCT-116 colon -11% | HCC-2998 colon -6.41%

Clc1nnc2c3ccccc3ccn12
inactive: SR leukemia 106% | RPMI-8226 leukemia 99.6% | OVCAR-8 ovarian 99.1% | OVCAR-5 ovarian 103% | OVCAR-4 ovarian 111% | SK-OV-3 ovarian 95.1% | IGROV1 ovarian 113% | OVCAR-3 ovarian 112% | HS 578T breast 103% | NCI/ADR-RES ovarian 112% | T-47D breast 108% | BT-549 breast 97.9% | MDA-MB-435 melanoma 111% | SW-620 colon 96.7% | MCF7 breast 107% | HCT-116 colon 103% | HCC-2998 colon 115% | KM12 colon 109%

CCS(=O)(=O)Nc1cccc(Nc2c3cccc(C)c3nc3c(C)cccc23)c1OC
active: SR leukemia 5.24% | HCC-2998 colon 1.62%
inactive: RPMI-8226 leukemia 15.8% | OVCAR-8 ovarian 24% | OVCAR-5 ovarian 21% | OVCAR-4 ovarian 83.5% | SK-OV-3 ovarian 30.6% | IGROV1 ovarian 36.2% | OVCAR-3 ovarian 47.2% | HS 578T breast 61.2% | NCI/ADR-RES ovarian 41.7% | T-47D breast 22.2% | BT-549 breast 15.8% | MDA-MB-435 melanoma 54.9% | SW-620 colon 33.2% | MCF7 breast 11.6% | HCT-116 colon 22.9% | KM12 colon 15.4%
